Screening data deposited in PubChem by National Center for Advancing Translational Sciences (NCATS).
D1 agonist – activates the human D1 dopamine receptor | HEK293 T-REx D1 cells, calcium flux, agonist mode | activation, % at 2 µM | actives 1% (n = 360,000) | AID 504660; note: 0% is about no effect
Target sequence (P21728 whole entry, looked up): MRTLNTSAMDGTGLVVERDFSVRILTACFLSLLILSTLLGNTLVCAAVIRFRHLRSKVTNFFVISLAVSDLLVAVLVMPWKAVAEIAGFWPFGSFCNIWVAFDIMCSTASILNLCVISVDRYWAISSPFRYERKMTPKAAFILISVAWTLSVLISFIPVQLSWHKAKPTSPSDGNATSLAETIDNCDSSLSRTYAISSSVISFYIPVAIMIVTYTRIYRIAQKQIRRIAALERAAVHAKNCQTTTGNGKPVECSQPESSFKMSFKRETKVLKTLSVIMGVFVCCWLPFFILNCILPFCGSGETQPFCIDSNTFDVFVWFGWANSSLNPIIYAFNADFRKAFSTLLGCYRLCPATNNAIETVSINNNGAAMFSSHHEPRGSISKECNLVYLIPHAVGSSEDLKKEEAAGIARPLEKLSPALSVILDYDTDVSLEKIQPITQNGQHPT
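Inducible HEK293 T-REx D1 cells, force-coupled to calcium signalling, were plated at 4000 cells/well with tetracycline and held overnight at 30 C. After no-wash calcium dye loading, compound-evoked calcium rise over 180 s flagged agonists.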
TRHR PAM – allosteric enhancers of human TRH receptor; P34981; TRHR cells, fluo-8 calcium fluorescence, EC20 TRH enhancement; enhancement, % at 2 µM; actives 0.66% (n = 360,000); AID 493056; in the data active = enhancement above about 30%; note: 0% is about no effect
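Enhancer read-out: after compound pinning and an initial kinetic agonist-mode read, an EC20 of TRH (10 nM final) was injected and fluo-8 calcium signal (Ex 480/Em 530) followed at 1 s/cycle for 100 cycles in TRHR-expressing cells.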
TRHR agonist – activates the human TRH receptor; TRHR cells, calcium flux fluo-8, FDSS agonist mode; P34981; actives 0.18% (n = 360,000); activation, % at 2 µM; note: 0% is about no effect
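TRHR-expressing cells, plated overnight in medium with 10% serum, were loaded with fluo-8 calcium dye at room temperature. After a 10 s baseline, library compound was pin-added and calcium release was recorded kinetically (ex 480/em 530) as agonist response.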
D1 antagonist – antagonists of human D1 dopamine receptor | P21728 | HEK293 TREx D1 cells, calcium flux, dopamine EC80; active compounds read low | activity change, negative = inhibition, % at 10 µM | actives 3.2% (n = 360,000); in the data active = activity change below about -30%; note: % is set by controls: 0 for no effect and ±100 for the full control effect
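Tetracycline-induced HEK293 Trex D1 cells, force-coupled to calcium, dye-loaded; compounds added and read 180 s, then EC80 dopamine added and calcium flux tracked kinetically another 180 s.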
D1 potentiator – enhances dopamine response at the human D1 receptor; P21728; HEK293 TREx D1 cells, calcium flux, dopamine EC20 potentiation; potentiation, % at 10 µM; actives 0.036% (n = 360,000); AID 504651; in the data active = potentiation above about 30%; note: 0% is about no effect
Active calls of the source: *; ! = not confirmed by another sample. Compounds with a hit are over-represented: about 4.6% of the library has one in this group of screens. Cut-off read from the data, not from the text of the source, unless noted: active = activation above about 30%; inactive = the rest.

What do the screens show for `COC(=O)N(C)c1ccccc1C(=O)N1CCOCC1`?
D1 agonist: 1; TRHR PAM: 10; TRHR agonist: 0; D1 antagonist: 3; D1 potentiator: -2

What do the screens show for `N#Cc1ccc(CSCC(=O)O)cc1`?
D1 agonist: 1; TRHR PAM: 14; TRHR agonist: 1; D1 antagonist: 4; D1 potentiator: -7

What do the screens show for `CCOc1ncccc1C(=O)Nc1ccc(F)c(F)c1`?
D1 agonist: 2; TRHR PAM: 1; TRHR agonist: 1; D1 antagonist: 0; D1 potentiator: -2

What do the screens show for `Oc1ccc(C[C@@H]2CNCCN2CCC23CC4CC(CC(C4)C2)C3)cc1`?
D1 agonist: 95*; TRHR PAM: 9; TRHR agonist: 0; D1 antagonist: 34; D1 potentiator: 2

How did CCCCN(CCCC)C(=S)N/N=C/c1c(C)[nH]n(-c2ccccc2)c1=O do in these assays?
D1 agonist: 1; TRHR PAM: 6; TRHR agonist: -1; D1 antagonist: -11; D1 potentiator: -6

How did C=CCOc1ccc(Br)cc1CNC(C)(C)CO do in these assays?
D1 agonist: 3; TRHR PAM: 0; TRHR agonist: 0; D1 antagonist: -42*; D1 potentiator: -5

Results for Cc1cccnc1NC(=O)CNC(=O)COc1ccccc1 ?
D1 agonist: 5; TRHR PAM: 33*; TRHR agonist: 0; D1 antagonist: 32; D1 potentiator: -6

What do the screens show for `O=S(=O)(Nc1ccc2c(c1)OCCO2)c1cccc2nsnc12`?
D1 agonist: 3; TRHR PAM: 4; TRHR agonist: 0; D1 antagonist: -7; D1 potentiator: 1

What do the screens show for `COc1ccc(OC)c(NC(=O)COC(=O)c2ccc(-n3cnnn3)cc2)c1`?
D1 agonist: 2; TRHR PAM: -2; TRHR agonist: 0; D1 antagonist: 0; D1 potentiator: -1

What do the screens show for `CCC(=O)Nc1nnc(/C=C/c2ccc(OC)cc2)s1`?
D1 agonist: 2; TRHR PAM: 7; TRHR agonist: 1; D1 antagonist: -48*; D1 potentiator: 0

Results for CCCCN(CC)C(=O)C1CCC(CNS(=O)(=O)c2cccc3nsnc23)CC1 (stereo not given) ?
D1 agonist: 7; TRHR PAM: -6; TRHR agonist: -1; D1 antagonist: -31*!; D1 potentiator: -4

What do the screens show for `O=C(NC(NNc1ccc([N+](=O)[O-])cc1)(C(F)(F)F)C(F)(F)F)c1ccc(F)cc1`?
D1 agonist: 27; TRHR PAM: -3; TRHR agonist: 2; D1 antagonist: -17; D1 potentiator: -12

Results for CC(C)c1ccc(O)c(NC(=S)NC(=O)c2ccc3c(c2)OCO3)c1 ?
D1 agonist: 5; TRHR PAM: -2; TRHR agonist: 0; D1 antagonist: -66*; D1 potentiator: -9

Results for Nc1cnc(-c2ccccc2)nc1Cl ?
D1 agonist: 0; TRHR PAM: -2; TRHR agonist: 0; D1 antagonist: -39*; D1 potentiator: -5

Results for CCOC(=O)c1cc(CC)sc1NC(=O)CN1CCN(C(=O)C2CCCO2)CC1 (stereo not given) ?
D1 agonist: 7; TRHR PAM: 3; TRHR agonist: 0; D1 antagonist: -9; D1 potentiator: -2

How did Cc1ccc(CNC(=O)c2ccc(OCC3CCCO3)cc2)cc1 (stereo not given) do in these assays?
D1 agonist: 2; TRHR PAM: 6; TRHR agonist: 0; D1 antagonist: -71*; D1 potentiator: -6

How did COC(=O)C1=C(N)Oc2cc(C)[nH]c(=O)c2C1c1cccnc1 (stereo not given) do in these assays?
D1 agonist: 2; TRHR PAM: -9; TRHR agonist: 3; D1 antagonist: -4; D1 potentiator: -9

Results for Cc1[nH]n(-c2ccc([N+](=O)[O-])cc2)c(=O)c1C=NCCc1c[nH]c2ccccc12 ?
D1 agonist: -1; TRHR PAM: -7; TRHR agonist: 0; D1 antagonist: -36*; D1 potentiator: -7

How did CCOc1ccc(CCNC(=O)c2cccc(-n3cnnn3)c2)cc1OCC do in these assays?
D1 agonist: 4; TRHR PAM: -1; TRHR agonist: 0; D1 antagonist: -31*; D1 potentiator: -9

Results for CCCCOc1ccc(C(=O)NNC(=O)C2C3C=CC(C3)C2C(=O)O)cc1 (stereo not given) ?
D1 agonist: 2; TRHR PAM: -3; TRHR agonist: -1; D1 antagonist: -82*; D1 potentiator: -6

Results for COC(=O)c1ccccc1NC1CC(=O)N(c2c(C)cccc2C)C1=O (stereo not given) ?
D1 agonist: 2; TRHR PAM: 33*; TRHR agonist: 1; D1 antagonist: 3; D1 potentiator: -3

What do the screens show for `Cc1ccc(CCc2nnc(SCC(=O)Nc3cc(Cl)ccc3Cl)n2-c2ccccc2)o1`?
D1 agonist: 12; TRHR PAM: 0; TRHR agonist: 1; D1 antagonist: -4; D1 potentiator: 19

What do the screens show for `CSc1nc(NS(=O)(=O)c2ccc(F)cc2F)nn1C`?
D1 agonist: 3; TRHR PAM: 14; TRHR agonist: 0; D1 antagonist: -3; D1 potentiator: 1

How did Cc1nn(C)cc1NC(=O)Cn1nc(C(F)(F)F)cc1C1CC1 do in these assays?
D1 agonist: -1; TRHR PAM: -1; TRHR agonist: 0; D1 antagonist: -67*; D1 potentiator: -7

How did CC(C)(C)OC(=O)N1CCC(c2c(C(=O)NCc3cccc(Cl)c3)cnn2-c2ccc(F)cc2)CC1 do in these assays?
D1 agonist: 2; TRHR PAM: 2; TRHR agonist: 2; D1 antagonist: -43*; D1 potentiator: -9

How did COc1ccc(-c2noc(COc3ccc4ccccc4c3Br)n2)cc1OC do in these assays?
D1 agonist: 0; TRHR PAM: 4; TRHR agonist: -2; D1 antagonist: 11; D1 potentiator: -5

How did COc1ccc(-c2c(C(F)(F)F)oc3c(CN4CCN(C)CC4)c(O)ccc3c2=O)cc1 do in these assays?
D1 agonist: -2; TRHR PAM: -2; TRHR agonist: 0; D1 antagonist: -8; D1 potentiator: 0
